# According to PMC7819943, “Rice protein-binding microarrays: a tool to detect cis-acting elements near promoter regions in rice”:
# Whole data set: some 39,000 sequences, median “fluorescence intensity (a.u.)” near 4,300, cut for the highest 2% near 39,000. The sample holds the highest values, similar sequences and a random draw of the others, so the mix is not that of the screen.
# Molecular target: T1, OsSMF1 (Oryza sativa, UniProt Q6ZLB0 1-436)
# T1 sequence: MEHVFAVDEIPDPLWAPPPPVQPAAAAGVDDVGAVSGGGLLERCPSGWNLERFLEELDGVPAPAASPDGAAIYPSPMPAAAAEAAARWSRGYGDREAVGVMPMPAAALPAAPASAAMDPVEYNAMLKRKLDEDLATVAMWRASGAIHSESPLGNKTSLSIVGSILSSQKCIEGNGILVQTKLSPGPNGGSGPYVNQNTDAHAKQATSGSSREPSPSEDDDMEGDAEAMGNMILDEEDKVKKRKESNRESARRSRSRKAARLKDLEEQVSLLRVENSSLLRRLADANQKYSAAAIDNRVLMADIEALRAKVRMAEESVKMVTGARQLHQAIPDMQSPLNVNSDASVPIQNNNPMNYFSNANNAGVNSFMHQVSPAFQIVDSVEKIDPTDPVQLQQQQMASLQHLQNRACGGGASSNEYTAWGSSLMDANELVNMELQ
# Assay: protein-binding microarray (RPBM); PBS, 2% BSA, 51.3 ng/ul salmon testes DNA, 50 uM zinc acetate, 200 nM TF, 25 C, 1 h; high values mean tight binding
# Details: protein: recombinant; tags: N-terminal polyhistidine and DsRed monomer fusion (pET32a); chain copies: 2; label: CyDye5-dUTP incorporated in the synthesized complementary strand; 3' TTTTT single-stranded linker to array surface; dsDNA, one strand shown
# Summary of the method: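 Ni–NTA purification followed expression in E. coli BL21-CodonPlus of transcription factors fused N-terminally to a polyhistidine tag and DsRed. At 200 nM in PBS with 2% BSA, salmon testes DNA and 50 µM zinc acetate, the protein was incubated for 1 h at 25 °C with a custom Agilent array that had been primer-extended with Cy5-dUTP and blocked with 2% BSA. After washing, the array was read on an Axon 4000B scanner. The binding signal is per-feature fluorescence intensity in arbitrary units.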
row,Sequence,binding signal
1,AACGACGGCGAATTCTACCTCCCCGGGTATCTGGACCTCGCGGAGTCACCTAGTGCAG,42900 fluorescence intensity (a.u.)
2,GATAAAGGTCTCTATTTGCATGACATATATCGTTACTATACGGAGTCACCTAGTGCAG,3570 fluorescence intensity (a.u.)
3,AGCGGCGTCGTCTCGGCGGTGGCCGGTGCCACGGCGGCGGCGGAGTCACCTAGTGCAG,6200 fluorescence intensity (a.u.)
4,GCAATCTCATGATTCATGCAGCTTTGTAGCAATGTGTGCTCGGAGTCACCTAGTGCAG,3140 fluorescence intensity (a.u.)
5,TTTGTGCGTGTTACGAGTGACTTGCGTTTATATCCTGCTTCGGAGTCACCTAGTGCAG,6490 fluorescence intensity (a.u.)
6,TCTACTGTGTGTGTGTGTGTGTGTGTTCACTACTGGATAGCGGAGTCACCTAGTGCAG,3160 fluorescence intensity (a.u.)
7,AAGTCTGCAGTTGCACTGGGAGTTGACAAAGAAGATGACGCGGAGTCACCTAGTGCAG,3550 fluorescence intensity (a.u.)
8,CTGTTTCGCTGACGTGACGCCTACGTGGCATCCCAGTCATCGGAGTCACCTAGTGCAG,40300 fluorescence intensity (a.u.)
9,CATGGTGATGATGGCGGCGGGCGTCCGTCAGCGCCCGCACCGGAGTCACCTAGTGCAG,5860 fluorescence intensity (a.u.)
10,ACACGGCCTATAAATATCTAACCATCCTTTGCCTGTCGAGCGGAGTCACCTAGTGCAG,4970 fluorescence intensity (a.u.)
11,AACAATAACAAGATTAAAATAAACTTCACACGTTGTAATGCGGAGTCACCTAGTGCAG,3160 fluorescence intensity (a.u.)
12,AAAAGTAATTTATAAATAAAATTTCTATATACGTGTTCTTCGGAGTCACCTAGTGCAG,3220 fluorescence intensity (a.u.)
13,CCGAGAGAAAGAGAGCAAGAGAGAGAGACGGGCTCAAGAGCGGAGTCACCTAGTGCAG,4560 fluorescence intensity (a.u.)
14,TCCTTCTTCTTCTCCTTCCTCACTGCAACACTCTTCGGGGCGGAGTCACCTAGTGCAG,38900 fluorescence intensity (a.u.)
15,ACAAATACTGATACATATACCTATACGTATGCGTCACCGTCGGAGTCACCTAGTGCAG,8380 fluorescence intensity (a.u.)
16,GCTTGCTTGCTTGCATCCTCCTCACATTCACCACGAGGTTCGGAGTCACCTAGTGCAG,3670 fluorescence intensity (a.u.)
17,TAAGAAAACTACAGCTTTATTACTCAAACTTAATATTAACCGGAGTCACCTAGTGCAG,39800 fluorescence intensity (a.u.)
18,CTAAACAAAGGATGAGGCTATGAGCACCCACCAACCATACCGGAGTCACCTAGTGCAG,34200 fluorescence intensity (a.u.)
19,GCTTGCCGACGCCGACGCCGCCGCCGCCACCGCCGTGGCGCGGAGTCACCTAGTGCAG,4150 fluorescence intensity (a.u.)
20,TACGATGAGTCATTTATTGATTATTGTATTAATGTTCCTTCGGAGTCACCTAGTGCAG,11500 fluorescence intensity (a.u.)
21,AAACTTATTTGGCCATGGTGTCATCGGGGTTGGCGTTTAGCGGAGTCACCTAGTGCAG,3860 fluorescence intensity (a.u.)

row,Sequence,binding signal
1,TGCCCACGCCGCGCCGCCGCCTCCTCCTCCTCCTCCTCCTCGGAGTCACCTAGTGCAG,46900 fluorescence intensity (a.u.)
2,CATGGATAGGATAATCGTAACAATTATCTAGACAGTGATGCGGAGTCACCTAGTGCAG,3140 fluorescence intensity (a.u.)
3,ATGTTGACTCGTTTGCCTGTGTTCCTCTTGCTGCTATTCACGGAGTCACCTAGTGCAG,3230 fluorescence intensity (a.u.)
4,CGGAGGGAGTATAAAAGAACAATACTTCTATAAATTTTGTCGGAGTCACCTAGTGCAG,40300 fluorescence intensity (a.u.)
5,CTTCGTCTCCTCCTCCTCCACGTCATCCGCCTCCGCCTCCCGGAGTCACCTAGTGCAG,26000 fluorescence intensity (a.u.)
6,CACAAGTTCTCCTACGCTGACTCCTCTCTTGGAACTTCAGCGGAGTCACCTAGTGCAG,5030 fluorescence intensity (a.u.)
7,TACTGCATGCGCAAAGAGTTAATCCGTGGGGCTCGTGGGACGGAGTCACCTAGTGCAG,45300 fluorescence intensity (a.u.)
8,AACCAGTCGCCGCTCGCCACGTGGCACCCTCCACCTCCCTCGGAGTCACCTAGTGCAG,50500 fluorescence intensity (a.u.)
9,TTTGAGCGCCGCTCGACTATGTCATGAAGCAACGTGGCACCGGAGTCACCTAGTGCAG,7750 fluorescence intensity (a.u.)
10,GCCATTGATGACAAAGACAACCTGGAAGATTACTGTTGCACGGAGTCACCTAGTGCAG,64300 fluorescence intensity (a.u.)
11,AGAATTTGTTCGTCACCCATATATCGGCGTCATGACCTCGCGGAGTCACCTAGTGCAG,3510 fluorescence intensity (a.u.)
12,ATGTTTCTGCGGCCCGTCATCCGTGTTTGAGTCGGTTATACGGAGTCACCTAGTGCAG,4220 fluorescence intensity (a.u.)
13,TTCTTATTGTCTTAGCTACAAACGATCCATACAAACATTGCGGAGTCACCTAGTGCAG,4240 fluorescence intensity (a.u.)
14,AATAGCTCTCTCCTCAGTCTCTCACGGCCTCATCACCACCCGGAGTCACCTAGTGCAG,3170 fluorescence intensity (a.u.)
15,TGCACCTAGGTGTACATGTCATTGTGTGTTTGTGGTTGGTCGGAGTCACCTAGTGCAG,4630 fluorescence intensity (a.u.)
16,TGTGGTGGCGAGCGGCACGGAGGCGGGGCGGTGGAGGGAGCGGAGTCACCTAGTGCAG,3980 fluorescence intensity (a.u.)
17,TTTGCCACTGTCCTACTAGATCTTGGTCTTATTTGAGAAGCGGAGTCACCTAGTGCAG,3550 fluorescence intensity (a.u.)
18,TTCCCCTTCCGCGACTGCGAGCTTCTCCGCCGCCGCCGCCCGGAGTCACCTAGTGCAG,3160 fluorescence intensity (a.u.)
19,GATCGTCGCGTCGTCGGCGTTGGCATCGGCATCCATGTGCCGGAGTCACCTAGTGCAG,3830 fluorescence intensity (a.u.)
20,ACAGGTGCACGCACACGTGCCGCATCAACCAGACAGCCACCGGAGTCACCTAGTGCAG,3360 fluorescence intensity (a.u.)
21,TCAAATTGAAAGTTTCCAAAATTTTCAAATCTGGACTTGACGGAGTCACCTAGTGCAG,43500 fluorescence intensity (a.u.)

row,Sequence,binding signal
1,AACGTGCCACTTTACCTGACGTGATGAAACAATATTATCACGGAGTCACCTAGTGCAG,3320 fluorescence intensity (a.u.)
2,TAAAGTAAACTCGATCTCTTTCCGAGAAGTGTATTATTTTCGGAGTCACCTAGTGCAG,41400 fluorescence intensity (a.u.)
3,TGTATGGGCCTTACGTCAGCACGGCCCAGTTGCTGGTTTTCGGAGTCACCTAGTGCAG,17700 fluorescence intensity (a.u.)
4,TCGGCCGTCGGATCGCGCGCGAAACGCTGTGATGTGCTGGCGGAGTCACCTAGTGCAG,4480 fluorescence intensity (a.u.)
5,CTATCCGTCCAAATTAGGCTATCTCTAAAGATTAACTAACCGGAGTCACCTAGTGCAG,41000 fluorescence intensity (a.u.)
6,GAGAGAGTGTAGGTTGCCGATGACGTTCCAAATATTGATCCGGAGTCACCTAGTGCAG,4490 fluorescence intensity (a.u.)
7,CACTGTTTGATGCTAAAACATATTACGTGTGCCGTTCATACGGAGTCACCTAGTGCAG,3580 fluorescence intensity (a.u.)
8,ATTCATATATATATATACACACACACTTACTTTGTATATGCGGAGTCACCTAGTGCAG,3190 fluorescence intensity (a.u.)
9,CCCCTCCGCCTCGTCCCCATCGGCCACTGCCACCACCGCCCGGAGTCACCTAGTGCAG,3700 fluorescence intensity (a.u.)
10,CCTACACATATATATATATATATGCATGGCAACTTGGCAACGGAGTCACCTAGTGCAG,3340 fluorescence intensity (a.u.)
11,TTATGTTTGAATTTAAGTTTTGAGTTTTGTTGCGTGCGCACGGAGTCACCTAGTGCAG,28800 fluorescence intensity (a.u.)
12,GAAGGAGAGGAGGAGAGGAGAGGAGAGAGGGAGGCAGCAGCGGAGTCACCTAGTGCAG,3280 fluorescence intensity (a.u.)
13,AATGGATCTAGACTATATCTATCTAGATTCATTAGTATCACGGAGTCACCTAGTGCAG,45400 fluorescence intensity (a.u.)
14,AATCGATTCTCCACTACTCTCTCGTCATTGTTCCCATGTTCGGAGTCACCTAGTGCAG,3270 fluorescence intensity (a.u.)
15,GCATGCATTGCCTCTTGCTCGCCTACGTGGTAATGAAAACCGGAGTCACCTAGTGCAG,6560 fluorescence intensity (a.u.)
16,GCTTCCCGCACGACACCTGTCCACACAAATCTTAGAGCAACGGAGTCACCTAGTGCAG,41400 fluorescence intensity (a.u.)
17,AGCGAGAGAAGATGCTGACGTGGCATCATGACATGTGGGGCGGAGTCACCTAGTGCAG,19300 fluorescence intensity (a.u.)
18,CGCTCCGTCAGCCACGTAGACGCTACGTCGGCCAAAACCGCGGAGTCACCTAGTGCAG,14900 fluorescence intensity (a.u.)
19,TCTTGATGATGTGGAGTTTATGGAAACTATGTCTAGTGTTCGGAGTCACCTAGTGCAG,7560 fluorescence intensity (a.u.)
20,CAAGTGATAATCTATACCTAGTTGATGATGCCAATATCATCGGAGTCACCTAGTGCAG,4340 fluorescence intensity (a.u.)
